# Data from PubChem BioAssay AID1117267 (The Scripps Research Institute Molecular Screening Center, 2014).
# Among all 92,000 compounds or so, about 1,200 (1.3%) were called active.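 The calls were made as follows: active = activation above the mean of all tested compounds plus 3 SD (cut at about 9.5% in these data); inactive = the rest.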 This excerpt belongs to a sample that is enriched for actives.
# Test: TTR transcription activators in neuroblastoma reporter cells, primary screen, cell-based, luminescence, SH-SY5Y, TTR promoter Gaussia luciferase (AID 1117267);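 also: cells exposed to compounds for one day before reading; 0% = median of all test compound wells on the plate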
# Settings: at 16.7 µM, stronger effect = higher value, 100% = recombinant luciferase protein wells
row,SMILES,activation
1,COc1ccc(CCNC(=O)C(Sc2ccccn2)c2ccccc2)cc1OC (centres undefined),1% (inactive)
2,CCOC(=O)N1CCN(S(=O)(=O)c2ccc(-n3cnnn3)cc2)CC1,-1.92% (inactive)
3,Cc1ccc(NC(=O)CN(C)C(=O)COC(=O)c2nccnc2N)cc1,-0.56% (inactive)
4,COCCNC(=O)C1CCN(C(=O)C2CC(=O)N(c3ccc(C)cc3)C2)CC1 (centres undefined),3.12% (inactive)
5,CC(=O)Oc1ccccc1C1=NN(C(C)=O)C(c2ccccc2)C1 (centres undefined),1.26% (inactive)
6,NC(=O)C1(Nc2ccccc2Cl)CCCC1,-2.76% (inactive)
7,CC1CN(C(=S)Nc2ccc(Br)cc2Cl)CC(C)O1 (centres undefined),-0.06% (inactive)
8,C/C(=C\C(=O)c1ccccc1)Nc1cccc(O)c1,-1.23% (inactive)
9,N#Cc1cccc(CN2CCC(=O)N(CCO)CC2)c1,14.7% (active)
10,Cc1ccc(C(=O)NCCNC(=O)c2cnccn2)cc1,-0.47% (inactive)
11,CC(C(=O)N(C)CC(=O)Nc1ccccc1C(F)(F)F)N1C(=O)c2ccccc2C1=O (centres undefined),2.02% (inactive)
12,O=C(C1=C(O)C(=O)N(CCOCCO)C1c1ccccn1)c1cccs1 (centres undefined),-0.44% (inactive)
13,Cc1cccc(N2C(=O)CC(SC(N)=Nc3ccccc3)C2=O)c1 (centres undefined),11.1% (active)
14,COc1ccc(C(=O)C(C)OC(=O)c2cccc(S(=O)(=O)Nc3c(C)n(C)n(-c4ccccc4)c3=O)c2)cc1 (centres undefined),0.13% (inactive)
15,CCC(=O)c1c(CC)c2n3c1=CC[C@H]3CC(Br)C=2 (some centres undefined),-0.76% (inactive)
16,CCN(C(=O)CN1C(=O)/C(=C/c2ccc(F)cc2)SC1=S)C1CCS(=O)(=O)C1 (centres undefined),1.08% (inactive)
17,COc1ccc(S(=O)(=O)NCC(=O)NCc2cc(=O)n(C)c(=O)n2C)cc1F,53.5% (active)
18,CCCCN(C)CCNC(=O)C1CCCN(S(=O)(=O)c2cccc3nsnc23)C1 (centres undefined),14.2% (active)
19,CCCCc1cc(=O)oc2cc(C)cc(OCc3nn[nH]n3)c12,23.1% (active)
20,CCC(C(=O)NCc1ccccc1)n1c(Cc2cc(F)cc(F)c2)nc2ccccc21 (centres undefined),-1.34% (inactive)

row,SMILES,activation
1,O=C(NNS(=O)(=O)c1ccccc1)c1cnn(-c2ccc(Cl)cc2)c1C(F)(F)F,-0.1% (inactive)
2,CCOC(=O)c1c(NC(=S)Nc2ccccc2C)sc2c1CCC2,1.24% (inactive)
3,Cc1nnc(SCC(=O)NNC(=O)c2ccc(Cl)cc2)n1CC1CCCO1 (centres undefined),-0.27% (inactive)
4,Brc1ccc(-c2csc(N/N=C/c3cccnc3)n2)cc1,-4.96% (inactive)
5,Cc1ccccc1/[N+]([O-])=C/c1ccncc1,11% (active)
6,CCOCC(=O)Nc1sc2c(c1C(=O)OCC)CCCC2,2.19% (inactive)
7,Nc1ccc2c(c1)C(O)c1ccc(Cl)cc1-2 (centres undefined),-0.84% (inactive)
8,Cc1ccccc1CN1CCCCC(NC(=O)Nc2ccccc2F)C1=O (centres undefined),-2.49% (inactive)
9,COc1cc2c(=O)n(C)c3ccccc3c2cc1OC,-0.16% (inactive)
10,CCOc1ccc(NC(=O)COc2ccc(S(=O)(=O)N3CCCC3)cc2)cc1,11.4% (active)
11,O=C(NCc1ccccc1)C(c1cccnc1)N(C(=O)c1csnn1)c1ccc(F)cc1 (centres undefined),4.37% (inactive)
12,Cc1ccccc1Nc1c([N+](=O)[O-])ccc2nonc12,-2.33% (inactive)
13,O=c1ccn([C@@H]2O[C@H](CNS(=O)(=O)c3cc4ccccc4s3)[C@@H](O)[C@H]2O)c(=O)[nH]1,-0.41% (inactive)
14,CCc1ccccc1NC(=O)Cc1cn(C)c2ccccc12,4% (inactive)
15,O=C(NNC(=O)c1cc(S(=O)(=O)N2CCCCC2)ccc1Cl)c1ccccc1O,11.9% (active)
16,COc1cccc(OC)c1C(=O)OCC(=O)/C(C#N)=C(\C)N,-0.74% (inactive)
17,CC(C)(C)C1CCC(OC(=O)CCC(=O)Nc2ccccc2)CC1 (centres undefined),20.6% (active)
18,CC(=O)C[C@@H]1OC[C@H](C)N1S(=O)(=O)c1ccc(C)cc1,1.64% (inactive)
19,COc1ccc(S(=O)(=O)N(CC(=O)N/N=C/c2ccccc2C(=O)O)c2ccccc2OC)cc1,-0.82% (inactive)
20,O=C(c1cc(S(=O)(=O)N2CCOCC2)ccc1Cl)N1CCOCC1,2.72% (inactive)

row,SMILES,activation
1,N=c1ccn(CC(=O)NC(N)=O)c2ccccc12,10.4% (active)
2,COc1ccc(-c2cc3ccc(OCc4nn[nH]n4)cc3oc2=O)cc1,0.67% (inactive)
3,CCC(C)C(=O)Nc1ccccc1N1CCN(c2ccc(F)cc2)CC1 (centres undefined),1.32% (inactive)
4,COc1c(C)cc(C(O)c2ncc(-c3cccc(C(F)(F)F)c3)[nH]2)cc1C (centres undefined),-1.28% (inactive)
5,CCCCCc1ccc(-c2ccc(OCC)cc2)nc1,1.61% (inactive)
6,COc1ccc(CN2CN(C3CCCC3)CSC2=S)cc1,-1.82% (inactive)
7,CCCCN(CC)C(=O)C1CCCN(S(=O)(=O)c2cccc3nsnc23)C1 (centres undefined),-1.18% (inactive)
8,O=C(COc1ccc(Cl)cc1Cl)NCCCNC(=O)c1cnccn1,1.09% (inactive)
9,CCOc1ccc(C(=O)NCC(=O)N2CCN(c3ccc(C(F)(F)F)cn3)CC2)cc1,0.73% (inactive)
10,CCOC(=O)C1=C(O)CSC1=Nc1cccc(Cl)c1,-2.26% (inactive)
11,COC(=O)[C@@]12C[C@@H](CC(=O)N3CCCCC3)C(=O)N(Cc3ccc4c(c3)OCO4)C1=CCC(C)(C)C2,-2.52% (inactive)
12,O=S(=O)(Cc1ccccc1)c1nc2ccccc2n1Cc1ccccn1,-0.52% (inactive)
13,C=CCN(Cc1nc(-c2cc(OC)c3c(c2)OCO3)oc1C)C1CCS(=O)(=O)C1 (centres undefined),-0.47% (inactive)
14,Cn1cc(CN2CCCC(CO)C2)c(-c2ccc(Oc3ccccc3)cc2)n1 (centres undefined),11.1% (active)
15,O=C(Nc1nncs1)c1cccc(S(=O)(=O)N2CCCCC2)c1,0.77% (inactive)
16,C=C(C)CNC(=S)N/N=C/c1ccccc1OCC(=O)O,8.68% (inactive)
17,O=C(NCCCNC(=O)c1ccccc1Cl)c1cnccn1,17.1% (active)
18,O=S(=O)(NCc1ccccc1Br)c1ccccc1Br,14% (active)
19,Cc1cccc(C)c1NC(=O)CN1CCN(c2ccc(F)cc2)CC1,1.02% (inactive)
